# Bioassay records from PubChem.
# Many of the other results were omitted from the sample, so hits are more common in it than they were.
# IMPase cell inh: qHTS Assay for Identifying the Cell-Membrane Permeable IMPase Inhibitors. Inositol monophosphatase 1 (Rattus norvegicus), P97697. CHO-M1 cells, IP1 accumulation, HTRF TR-FRET ratio. inhibition (IP1 accumulation), % at 46.1 µM. 120,000 tested, under 10 active. AID 901, 2007; active = well fitted curve in the direction sought with a large enough effect in the signal ratio, not every such curve was filed as active; inconclusive = small, poorly fitted or top-dose-only effect, or a change in a side signal; inactive = no such curve, though single readings can be large or run the other way; the % refers to the signal ratio;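 note: cells stimulated with carbachol in lithium chloride buffer; plate controls were DMSO basal wells for no effect and reference inhibitor wells for full effect; higher means more IMPase inhibition seen as more IP1 and lower FRET ratio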
# Target sequence (P97697 whole entry, looked up): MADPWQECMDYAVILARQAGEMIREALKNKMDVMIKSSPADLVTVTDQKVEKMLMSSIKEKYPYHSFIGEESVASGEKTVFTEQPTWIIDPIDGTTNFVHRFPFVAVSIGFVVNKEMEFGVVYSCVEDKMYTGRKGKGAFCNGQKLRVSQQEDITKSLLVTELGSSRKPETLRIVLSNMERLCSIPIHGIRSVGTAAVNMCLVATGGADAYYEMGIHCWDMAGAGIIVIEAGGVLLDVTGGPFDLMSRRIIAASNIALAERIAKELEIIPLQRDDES
#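 In this qHTS, compounds (final up to 46 uM) act on CHO-M1 cells that are then activated through the M1 receptor with carbachol, in pH 7.4 buffer containing 50 mM LiCl, for 30 min. IP1 accumulation is quantified by the IP-One immunoassay.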
# Lamin A splicing: qHTS Assay for Modulators of Lamin A Splicing; HeLa LMNA splicing GFP/RFP minigene ratio, 48 h; Potency, µM (doses to about 46.1 µM), for inactives: top-dose ratio change, negative = inhibition, most hits filed as inhibitors; actives 0.01% (n = 200,000); AID 1487, 2009; active = well fitted inhibition curve with a large enough effect in the signal ratio, with a control signal flat, not every such curve was filed as active; inconclusive = small, poorly fitted or top-dose-only effect, or effect the other way, or a change in a side signal; the % refers to the signal ratio; note: potency is the fitted concentration of half-maximal effect
#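 S3 HeLa stable clones carrying a lamin A-EGFP splicing minigene plus DsRed2 were seeded at 600 cells/well in Opti-MEM with 2% FBS, pin-dosed and incubated 48 h at 37°C. Acumen cytometry (488 nm) gave the GFP/RFP total-intensity ratio.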
# PNC assembly inh: High Content Assay for Compounds that inhibit the Assembly of the Perinucleolar Compartment | PC3M PTB-GFP, PNC prevalence imaging, 16 h; hits give low values | activity change (PNC), negative = inhibition, % at 10 µM | actives 3.1% (n = 140,000);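 active = readout at or below -70, meaning at least 70% loss of cells showing the perinucleolar compartment, a nuclear body marking cancer cells; inconclusive = readout between -30 and a set limit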;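 note: plate controls were DMSO wells for no effect and camptothecin positive control wells for full effect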
#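 Read-out is percentage of cells bearing a perinucleolar compartment, from automated 20x imaging of fixed, Hoechst-stained PC3M PTB-GFP cells. Cells were seeded 4 h, then exposed 16 h to compound (23 nl of library stock) in duplicate plates.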
# Numbers without * were called inactive; ? = inconclusive; nt = not tested or not shown; [ ] = dose if it differs, or a comment. Unless noted, % is set by controls: 0 for no effect and ±100 for the full control effect.
SMILES,IMPase cell inh,Lamin A splicing,PNC assembly inh
CCc1onc(C)c1C(=O)O,nt,-1%[9.22 µM],nt
C=CCOc1c(Cl)cc(CNc2ccc(C)c(Cl)c2)cc1OC,7,?,-92*
COc1ccc(C2C(Oc3ccccc3)C(=O)N2c2cc(C)ccc2C)cc1OC (stereo not given),3,31%,-89*
CCOC(=O)c1cn(Cc2cccc(Cl)c2)nn1,nt,?,-114*
Cc1ccc(S(=O)(=O)N(C)c2ccc3sc(C)nc3c2)cc1,nt,0%[46 µM],nt
CCCn1c(=O)sc2cc(NC(=O)c3ccc(OC)c(Br)c3)ccc21,-1,nt,nt
COc1ccc(-n2c(=O)c3c4c(sc3n(Cc3c(F)cccc3Cl)c2=O)CN(C(C)=O)CC4)cc1OC,nt,2%[46 µM],nt
CC1(C)Cc2c(C#N)c(OCC(=O)c3ccc(Cl)cc3)nc(-c3ccoc3)c2CO1,8,-3%,-94*
CCN(CC)c1ccc(NC(=O)/C=C\c2ccccc2Cl)cc1,3,-10%,-81*
COc1ccc(N(CC(=O)NCC(C)C)S(=O)(=O)c2ccccc2)cc1,nt,10%[46 µM],nt
C=CCn1c(-c2ccccc2)c[nH]c1=S,-4,4%,-117*
Cc1ccc(C(=O)Nc2ccc3oc(-c4ccncc4)nc3c2)c(Cl)c1,8,nt,nt
CCOc1ccc(NCc2nc3ccccc3n2CCOc2ccccc2)cc1,nt,?,-113*
CCOc1ccc(-n2c(SCC(=O)N3CCOCC3)nc3c([nH]c4ccccc43)c2=O)cc1,nt,12%[46 µM],nt
O=C(O)C1CCN(S(=O)(=O)c2ccc(Oc3ccccc3)cc2)CC1,10,?,-83*
N#Cc1cccc(C(c2nnnn2C2CCCC2)N2CCC(Cc3ccccc3)CC2)c1 (stereo not given),0,-11%,-100*
CC(=O)Nc1nonc1-c1nnc(SCC(=O)Nc2ccc(F)cc2F)n1-c1ccccc1,nt,-7%[46 µM],nt
Cc1nn(C)c(C)c1CNC(=O)/C=C/c1ccccc1F,nt,?,-113*
CCn1c(SCC(=O)C(C)(C)C)nnc1-c1ccccn1,-5,3%,-30
Cc1nnc(SCC(C)C)[nH]c1=O,-2,?,7
O=C(Oc1ccc2c(c1)OCO2)c1ccc(F)cc1Cl,6,-5%,-109*
COc1ccc(C(c2nnnn2Cc2ccccc2)N2CCN(c3ccccc3)CC2)cc1 (stereo not given),-6,6%,27
Cc1nc2cnccc2n1C,nt,-5%[46 µM],nt
Cc1nc2ccccc2c2nc(N)nn12,-3,2%,-100*
N#Cc1c(NC(=S)NC(=O)c2ccccc2)sc2c1CCC2,nt,-13%,-15
SMILES,IMPase cell inh,Lamin A splicing,PNC assembly inh
CCOc1ccc(OCC)c(NC(=O)CN(C)S(=O)(=O)c2ccc3c(c2)CCCC(=O)N3)c1,nt,-10%[46 µM],nt
CCOc1ccc(C(=O)Nc2ccc(NC(=O)c3ccco3)c(Cl)c2)cc1Cl,-30,14%,28
Cc1nc2scc(C)n2c(=O)c1S(=O)(=O)Nc1ccc(N2CCOCC2)cc1,-11,nt,nt
COc1ccc(S(=O)(=O)N(C)CC(=O)Nc2c(F)cccc2F)cc1,7[1.84 µM],-6%,-103*
COc1ccc(CN(C)c2ncnc(N)n2)cc1,0,-1%,2
COc1ccc(Cn2c(CO)cnc2SCc2cccc(C)c2)cc1,nt,-3%[46 µM],nt
CCc1ccc(NC(=S)Nc2ccc3cn[nH]c3c2)cc1,nt,3%,11
COC(=O)c1ccccc1NC(=O)CSc1nc(O)cc(=O)n1C1CCCC1,6,12%,-89*
O=C(O)c1cccc(N2C(=O)C3CC=CCC3C2=O)c1 (stereo not given),8,-8%,-100*
CCOc1cc(NC(=S)Nc2cccc(OC)c2)c(OCC)cc1NC(=O)C1CC1,22,3%,-106*
CCOC(=O)c1ccc(N=C2SC(C(=O)Nc3ccccc3)CC(=O)N2C)cc1 (stereo not given),0,nt,nt
CCC(=O)NCCn1c(C)cc2ccccc21,-1,-10%,42
CC(=O)c1cccc(NC(=O)CSc2nc(=O)n(Cc3ccco3)c3c2CCC3)c1,nt,-9%[46 µM],nt
Cc1nn(-c2ccccc2)c(C)c1/C=N/NC(=O)c1cc(-c2ccc(Br)s2)[nH]n1,1,?,-27
CCCc1cc(C(=O)N/N=C/c2ccc(C)o2)c2ccccc2n1,5,4%,-1
CCOC(=O)c1c(Nc2cccc(O)c2)nnc(-c2ccccc2)c1-c1ccccc1,6,nt,nt
